# Laboratory results: PubChem BioAssay (Tox21)
# Values joined by “and” are separate entries in the source; they are usually repeats but may differ in a detail not shown here. Identical values can stand only once. Records with an inconclusive call do not appear. A call without a number means that no potency is given here. Some structures have more than one record in an assay (separate samples or runs), and their calls can disagree. Active and inactive are the calls of the source. Unless noted, the call rests on the fitted dose curve.
# Assays:
# [1] = Nuclear factor erythroid 2-related factor 2/antioxidant responsive element (Nrf2/ARE) small molecule agonists: qHTS cell viability counter screen in human keratinocytes (AID 1919968; active means well fitted curve in the direction sought with a large enough effect in the repeat runs; an effect the other way counts as inactive or inconclusive; further: nearly all actives have a fitted effect of over 55% in size; further: potency means the concentration at half of the fitted maximal effect)
# Outline: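 HaCaT ARE reporter line, 1,500 cells/well; 5 h settle, 37 C/5% CO2; cpd in DMSO pinned; 23 h exposure; CellTiter-Fluor, 1 h; fluorescence.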
# [2] = Nuclear factor erythroid 2-related factor 2/antioxidant responsive element (Nrf2/ARE) small molecule agonists: luciferase reporter gene qHTS assay in human keratinocytes (AID 1919969); further: nearly all actives have a fitted effect of over 35% in size; further: potency means the concentration at half of the fitted maximal effect
# [3] = target: Gonadotropin-releasing hormone receptor (Homo sapiens) (UniProt P30968); assay: Human gonadotropin-releasing hormone receptor (GnRHR) small molecule agonists, calcium flux assay in GnRHR-HEK293 cells (AID 1920063); further: nearly all actives have a fitted effect of over 35% in size
# Sequence of Gonadotropin-releasing hormone receptor (Homo sapiens) (P30968 whole entry, looked up): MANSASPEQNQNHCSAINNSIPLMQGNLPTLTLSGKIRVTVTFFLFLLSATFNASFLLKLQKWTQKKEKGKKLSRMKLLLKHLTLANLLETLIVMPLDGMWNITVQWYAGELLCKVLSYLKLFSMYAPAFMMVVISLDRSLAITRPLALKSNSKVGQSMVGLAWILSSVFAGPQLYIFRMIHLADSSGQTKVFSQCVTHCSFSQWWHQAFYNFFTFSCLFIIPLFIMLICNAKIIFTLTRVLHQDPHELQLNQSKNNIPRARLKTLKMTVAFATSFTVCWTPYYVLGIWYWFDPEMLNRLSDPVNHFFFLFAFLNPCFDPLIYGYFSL
# Outline: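 GnRHR-HEK293, 1500 cells/well, 18 h 37 C/5% CO2; Ca dye 1 h 37 C; cpd pinned (DMSO), agonist mode; kinetic FL 480/540, 3 min, 1 s reads; 15 conc, n=3.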
# [4] = target: KiSS-1 receptor (Homo sapiens) (UniProt Q969F8); assay: Human kisspeptin (KISS1R) small molecule agonists, calcium flux assay in KISS1R-HEK293 cells (AID 1920064; active means well fitted curve in the direction sought with a large enough effect in the repeat runs; an effect the other way counts as inactive or inconclusive)
# Sequence of KiSS-1 receptor (Homo sapiens) (Q969F8 whole entry, looked up): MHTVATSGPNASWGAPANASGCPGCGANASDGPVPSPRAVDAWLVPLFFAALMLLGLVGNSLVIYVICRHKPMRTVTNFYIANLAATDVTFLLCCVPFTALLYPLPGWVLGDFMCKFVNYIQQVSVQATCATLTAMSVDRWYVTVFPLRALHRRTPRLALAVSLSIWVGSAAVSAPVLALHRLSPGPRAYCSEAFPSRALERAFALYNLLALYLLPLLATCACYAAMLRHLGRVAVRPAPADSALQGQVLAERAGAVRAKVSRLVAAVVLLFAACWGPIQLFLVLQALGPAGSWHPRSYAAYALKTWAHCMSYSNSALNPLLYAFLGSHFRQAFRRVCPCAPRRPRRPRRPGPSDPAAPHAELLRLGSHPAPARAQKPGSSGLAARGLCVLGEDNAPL
# Outline: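 Stable human KISS1R HEK293 line; 18 h plating, 37 C/5% CO2; calcium dye 1 h 37 C; compound pin transfer; kinetic fluorescence Ex/Em 480/540, 3 min.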
# [5] = G protein-coupled receptor (GPCR) small molecule agonists, calcium flux assay: HEK293 wild type cell line counter screen (AID 1920065)
# Outline: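 Kinetic fluorescence at Ex/Em 480/540, recorded every second over 3 min, served as the read-out after compound addition. Each compound was tested at 15 concentrations in triplicate on cells pre-loaded with calcium dye for 1 h.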
# [6] = p53 small molecule agonists, cell-based qHTS assay with rat liver microsomes (AID 1963578)
# Outline: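 Fluorescence from a beta-lactamase reporter under a p53 response element was measured after cells had been incubated 16 h at 37 C with test compound and rat liver microsomes plus NADPH (0.5 mg/mL final each).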
# [7] = p53 small molecule agonists, cell-based qHTS assay with rat liver microsomes: qHTS cell viability counter screen (AID 1963580); further: nearly all actives have a fitted effect of over 45% in size; further: potency means the concentration at half of the fitted maximal effect
# Outline: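 In HCT-116 cells carrying a p53 response element-bla reporter, compounds were metabolically activated in situ by rat liver microsomes with NADPH over 16 h. Cell ATP content then served as the cytotoxicity measure.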
# [8] = p53 small molecule agonists, cell-based qHTS assay: qHTS cell viability counter screen (AID 1963581); further: nearly all actives have a fitted effect of over 45% in size; further: potency means the concentration at half of the fitted maximal effect
# Outline: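 HCT-116 p53RE-bla cells, 4,000/well, plated 5 h before compound pin transfer; 16 h at 37 C; bla substrate 2 h RT; then CellTiter-Glo, 30 min RT, luminescence.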
# [9] = cAMP Responsive Elements (CRE) small molecule agonists, cell-based qHTS assay (AID 1963590)
# Outline: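 HEK 293T CRE-bla, 2,000 cells/well, 18 h preincubation 37 C/5% CO2; cpds (DMSO) pinned, 3 h; LiveBLAzer B/G FRET substrate, 2 h RT.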
# [10] = cAMP Responsive Elements (CRE) small molecule antagonists, cell-based qHTS assay (AID 1963591; active means well fitted inhibition curve with a large enough effect in the signal ratio in the repeat runs, not every such curve was filed as active; the % refers to the signal ratio)
# Outline: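 Beta-lactamase reporter read by FRET substrate (LiveBLAzer B/G) after 2 h at room temperature. CRE-bla HEK293T cells had received compound plus 0.25 uM (final) NKH477 for 3 h at 37 °C.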
# [11] = target: Beta-2 adrenergic receptor (Homo sapiens) (UniProt P07550); assay: Adrenergic beta2 receptor (ADRB2) small molecule antagonists, cell-based qHTS assay (AID 1963592); further: series mostly up to about 92 µM; nearly all actives have a fitted effect of over 50% in size
# Sequence of Beta-2 adrenergic receptor (Homo sapiens) (P07550 whole entry, looked up): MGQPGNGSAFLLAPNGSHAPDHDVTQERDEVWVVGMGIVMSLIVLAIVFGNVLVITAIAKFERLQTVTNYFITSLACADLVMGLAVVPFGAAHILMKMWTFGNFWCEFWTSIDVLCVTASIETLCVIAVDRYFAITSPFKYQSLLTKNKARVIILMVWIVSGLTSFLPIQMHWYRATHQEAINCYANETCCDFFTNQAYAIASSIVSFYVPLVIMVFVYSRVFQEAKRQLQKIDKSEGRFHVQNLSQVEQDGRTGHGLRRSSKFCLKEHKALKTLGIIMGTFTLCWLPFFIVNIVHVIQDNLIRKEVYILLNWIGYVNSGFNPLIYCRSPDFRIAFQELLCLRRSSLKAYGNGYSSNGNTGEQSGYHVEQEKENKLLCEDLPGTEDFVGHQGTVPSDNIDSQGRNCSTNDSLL
# Outline: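 Cells (CHO, stable ADRB2 overexpression) incubated 18-20hr at 37C; compounds added from DMSO; agonist mix (1nM isoproterenol, 100uM IBMX, 25uM Ro-20-1724) added; 0.5hr RT; d2-cAMP and anti-cAMP-cryptate added; 1hr RT; 665/615 nm read.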
# [12] = target: Beta-2 adrenergic receptor (Homo sapiens) (UniProt P07550); assay: Adrenergic beta2 receptor (ADRB2) small molecule agonists, cell-based qHTS assay (AID 1963593);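 further: CHO cells stably overexpressing human ADRB2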
# Outline: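 CHO cells stably over-expressing ADRB2 were plated overnight at 37C, then dosed with compounds plus a stimulation mix containing 100uM IBMX and 25uM Ro-20-1724 for 0.5hr at room temperature. cAMP was measured by HTRF competition, 1hr.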
# [13] = target: D(2) dopamine receptor (Homo sapiens) (UniProt P14416); assay: Dopamine D2 receptor (DRD2) small molecule agonists, cell-based qHTS assay (AID 1963594); further: nearly all actives have a fitted effect of over 35% in size
# Sequence of D(2) dopamine receptor (Homo sapiens) (P14416 whole entry, looked up): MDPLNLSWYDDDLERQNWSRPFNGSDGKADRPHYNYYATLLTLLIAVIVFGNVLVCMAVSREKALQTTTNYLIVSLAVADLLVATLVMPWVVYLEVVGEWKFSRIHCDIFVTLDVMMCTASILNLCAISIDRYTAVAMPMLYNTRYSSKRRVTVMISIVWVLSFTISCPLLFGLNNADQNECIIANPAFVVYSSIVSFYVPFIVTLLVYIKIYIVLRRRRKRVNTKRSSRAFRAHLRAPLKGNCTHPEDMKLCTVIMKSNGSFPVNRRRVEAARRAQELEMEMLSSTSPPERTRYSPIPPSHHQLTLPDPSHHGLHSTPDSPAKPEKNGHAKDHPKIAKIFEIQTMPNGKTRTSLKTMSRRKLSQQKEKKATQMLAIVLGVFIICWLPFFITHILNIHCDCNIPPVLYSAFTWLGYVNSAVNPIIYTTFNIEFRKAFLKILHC
# Outline: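 HEK293 cells stably expressing DRD2 were cultured 24 h at 37 C, then given Ro20-1724 (0.1 mM final) and compounds for 10 min at room temperature. NKH477 (200nM) was then added for 30 min. cAMP was read by HTRF.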
# [14] = p53 small molecule agonists, cell-based qHTS assay with human liver microsomes: qHTS cell viability counter screen (AID 1963579); further: nearly all actives have a fitted effect of over 45% in size; further: potency means the concentration at half of the fitted maximal effect
# Outline: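 Seed p53RE-bla cells at 4,000 per well; incubate 5 h at 37 C; add compound, human liver microsomes and NADPH; incubate 16 h at 37 C; add CellTiter-Glo; after 30 min at room temperature, read luminescence.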
# [15] = target: 5-hydroxytryptamine receptor 2A (Homo sapiens) (UniProt P28223); assay: 5-hydroxytryptamine receptor 2A (HTR2A) small molecule agonists, cell-based qHTS assay (AID 1963587); further: nearly all actives have a fitted effect of over 30% in size; further: potency means the concentration at half of the fitted maximal effect
# Sequence of 5-hydroxytryptamine receptor 2A (Homo sapiens) (P28223 whole entry, looked up): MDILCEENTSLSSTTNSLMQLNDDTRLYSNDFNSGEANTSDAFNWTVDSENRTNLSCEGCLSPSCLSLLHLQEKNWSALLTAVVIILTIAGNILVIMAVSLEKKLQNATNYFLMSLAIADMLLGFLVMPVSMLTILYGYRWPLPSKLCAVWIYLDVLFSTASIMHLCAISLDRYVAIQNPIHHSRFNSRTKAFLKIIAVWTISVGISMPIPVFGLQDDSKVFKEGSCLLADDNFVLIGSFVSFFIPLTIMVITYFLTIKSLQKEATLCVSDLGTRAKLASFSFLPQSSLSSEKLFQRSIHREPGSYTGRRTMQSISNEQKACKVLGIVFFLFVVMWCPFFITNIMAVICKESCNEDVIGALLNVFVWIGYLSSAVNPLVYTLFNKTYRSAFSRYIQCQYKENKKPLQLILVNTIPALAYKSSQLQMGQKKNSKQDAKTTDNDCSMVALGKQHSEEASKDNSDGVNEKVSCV
# Outline: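 HTR2A-CHO cells, plated 18 h at 37 C/5% CO2, dye-loaded 1 h at 37 C; compounds in DMSO added by pin tool (agonist mode). Intracellular calcium flux read as kinetic fluorescence on FDSS over 2 min at 1 s intervals.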
# [16] = target: Muscarinic acetylcholine receptor M1 (Homo sapiens) (UniProt P11229); assay: Cholinergic receptor muscarinic 1 (CHRM1) small molecule antagonists, cell-based qHTS assay (AID 1963588); further: nearly all actives have a fitted effect of over 40% in size; further: potency means the concentration at half of the fitted maximal effect
# Sequence of Muscarinic acetylcholine receptor M1 (Homo sapiens) (P11229 whole entry, looked up): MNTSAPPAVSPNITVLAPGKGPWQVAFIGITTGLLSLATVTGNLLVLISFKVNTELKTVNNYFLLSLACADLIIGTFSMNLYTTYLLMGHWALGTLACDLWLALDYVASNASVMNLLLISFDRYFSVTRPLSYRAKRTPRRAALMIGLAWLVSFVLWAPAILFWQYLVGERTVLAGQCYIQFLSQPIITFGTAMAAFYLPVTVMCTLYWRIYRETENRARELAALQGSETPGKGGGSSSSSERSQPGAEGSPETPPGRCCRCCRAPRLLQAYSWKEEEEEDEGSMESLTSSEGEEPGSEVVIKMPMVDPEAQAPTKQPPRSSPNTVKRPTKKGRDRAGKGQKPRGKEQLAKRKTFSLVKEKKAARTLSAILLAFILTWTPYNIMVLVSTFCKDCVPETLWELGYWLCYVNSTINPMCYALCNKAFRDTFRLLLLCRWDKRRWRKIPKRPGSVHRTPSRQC
# Outline: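 CHRM1-CHO calcium-flux assay, antagonist mode. Cells were seeded 18 h, dye-loaded 1 h at 37 C and given compound for 5 min at RT, then acetylcholine was added at 50nM. FDSS fluorescence was read 3 min; 15 concentrations, three runs.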
# [17] = p53 small molecule agonists, cell-based qHTS assay (AID 1963582; active means well fitted activation curve with a large enough effect in the signal ratio in the repeat runs, not every such curve was filed as active; the % refers to the signal ratio; further: potency means the concentration at half of the fitted maximal effect)
# Outline: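 Reporter line: p53RE-bla. Pre-incubation 5 h, 37 C, 5% CO2; compound (DMSO, pin tool) 16 h, 37 C; B/G FRET substrate 2 h RT; fluorescence intensity read.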
# [18] = target: D(2) dopamine receptor (Homo sapiens) (UniProt P14416); assay: Dopamine D2 receptor (DRD2) small molecule antagonists, cell-based qHTS assay (AID 1963595; active means well fitted inhibition curve with a large enough effect in the signal ratio in the repeat runs, with a control signal flat; the % refers to the signal ratio; further: potency means the concentration at half of the fitted maximal effect)
# Outline: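 HTRF cAMP read-out at 665 and 620 nm emission (340 nm excitation). Antagonist mode: compounds were tested against 12 nM quinpirole in DRD2-HEK293 cells, with 200 nM NKH477 raising cAMP and 0.1 mM Ro20-1724 blocking its breakdown.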
# [19] = target: 5-hydroxytryptamine receptor 2A (Homo sapiens) (UniProt P28223); assay: 5-hydroxytryptamine receptor 2A (HTR2A) small molecule antagonists, cell-based qHTS assay (AID 1963586); further: nearly all actives have a fitted effect of over 45% in size; further: potency means the concentration at half of the fitted maximal effect
# Outline: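 Antagonist-mode intracellular calcium assay: DOI (4 nM) added after 5 min compound pre-incubation at room temperature to dye-loaded HTR2A-CHO cells. Fluorescence followed for 3 min, sampled every second.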
# [20] = target: Muscarinic acetylcholine receptor M1 (Homo sapiens) (UniProt P11229); assay: Cholinergic receptor muscarinic 1 (CHRM1) small molecule agonists, cell-based qHTS assay (AID 1963589); further: nearly all actives have a fitted effect of over 35% in size
# Outline: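 Human M1 in stable CHO line; 18 h plating, 1 h dye load 37 C; cpd added (agonist mode); Ca2+ fluorescence kinetic read, 1 s intervals; 15 conc, 3 runs.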
Compound,Potency [1],Potency [2],Potency [3],Potency [4],Potency [5],Potency [6],Potency [7],Potency [8],Potency [9],Potency [10],Potency [11],Potency [12],Potency [13],Potency [14],Potency [15],Potency [16],Potency [17],Potency [18],Potency [19],Potency [20]
CC(C)(C#N)c1cc(Cn2cncn2)cc(C(C)(C)C#N)c1,inactive,inactive,inactive,inactive,inactive,inactive,inactive,inactive,inactive,inactive,inactive,inactive,inactive,,,,,,,
CCCCCCCCCCCCc1ccccc1O,21.4 µM (active) and 24.3 µM (active),inactive,inactive,inactive,inactive,inactive,,14.3 µM (active) and 18.2 µM (active),,,,,inactive,18 µM (active) and 20.4 µM (active),inactive,inactive,,,,
C[C@]12CC[C@@H]3c4ccc(O)cc4CC[C@H]3[C@@H]1CC[C@@H]2O,inactive,inactive,inactive,inactive,inactive,inactive,,,inactive,inactive,inactive,,inactive,inactive,,,inactive,inactive,,
COCCOCCOC,inactive,inactive,inactive,inactive,inactive,inactive,inactive,145 nM (active) and inactive,inactive,inactive,inactive,inactive,inactive,,inactive,inactive,inactive,inactive,inactive,inactive
CCCCCCCCCCCCCCCC[N+](C)(C)Cc1ccccc1,28.2 µM (active) and 24.8 µM (active) and 26.6 µM (active),inactive,inactive,inactive,inactive,inactive,41.5 µM (active) and inactive,37 µM (active),,,inactive,inactive,inactive,,49.8 µM (active),0.41 µM (active),,55.5 µM (active),inactive and 11.6 µM (active),inactive
O=c1[nH]cc(F)c(=O)[nH]1,5.65 µM (active) and inactive,inactive,inactive,inactive,inactive,inactive,47.5 µM (active) and inactive,inactive,inactive,inactive,inactive,,inactive,,,,2.63 µM (active) and 7.93 µM (active),,,
CCNc1cccc(C)c1,inactive,inactive,inactive,inactive,inactive,inactive,,inactive,inactive,inactive,inactive,inactive,inactive,inactive,inactive,inactive,,inactive,inactive,inactive
c1ccc2c(c1)ccc1cc3c(ccc4ccccc43)cc12,inactive,17 µM (active) and 2.15 µM (active),inactive,inactive,inactive,inactive,inactive,inactive,inactive,inactive,inactive,inactive,inactive,,,inactive,inactive,inactive,inactive,inactive
